An excerpt weighted towards active compounds, which were near 19% of everything screened.
MCF10A rereplic = induces DNA re-replication in MCF 10a normal breast cells; MCF 10A DNA re-replication, Hoechst nuclear intensity, 48 h; Potency, µM (titrated, usually from 46.1 µM), without a hit: at the highest dose activity, positive = re-replication, hits mostly activators; hit rate 2.9% among 350,000; note: potency is the fitted concentration of half-maximal effect; % of control where 0% means no effect; nearly all actives have a fitted effect of over 50% in size
SW480 rereplic = induces DNA re-replication in SW480 colon adenocarcinoma cells; SW480 DNA re-replication, Hoechst DNA content imaging, 48 h; Potency, µM (doses to about 46.1 µM), inactives show at the top dose re-replication activation, usual class: activators; hit rate 1.8% among 340,000; AID 624297; note: potency is the fitted concentration of half-maximal effect; % of control where 0% means no effect; nearly all actives have a fitted effect of over 55% in size
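Treated cells incubate 48 hr (37 C, 5% CO2), are stained 40 min with Hoechst, and nuclear fluorescence is enumerated; a rise in nuclei with high DNA signal marks re-replication.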
Chronic BCR inh = chronic active BCR signaling inhibition; Potency, µM (top dose mostly 46.1 µM), for inactives: at the top dose activity change, negative = inhibition, most hits filed as inhibitors; ABC-DLBCL IkBa-CBG/CBR reporter, luminescence ratio, 4 h; AID 493014; hit rate 0.05% among 340,000; active = well fitted inhibition curve with a large enough effect in the signal ratio, with a control signal flat, not every such curve was filed as active; inconclusive = small, poorly fitted or top-dose-only effect, or effect the other way, or a change in a side signal; the % refers to the signal ratio;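 note: potency is the fitted concentration of half-maximal effect; plate controls were basal doxycycline-induced cells for no effect and cells given 10 µM MG132 for full effect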
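Cell line TMD8 (human ABC DLBCL), stably expressing tet-inducible CBG68-IkBa fusion and CBR; IMDM/0.5% FBS; cpd up to 46 uM; dox induction, 4 h, 37C/5% CO2; dual luminescence; green/red ratio; MG132 control.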
IL-1B inflam inh = blocks inflammasome-driven IL-1 beta release; THP-1 LPS/ATP IL-1B secretion, AlphaLISA, 16 h; hits give low values; activity change, % at 57.5 µM; hit rate 4.7% among 360,000; in the data active = activity change below about -50%; inconclusive = mostly about -30% to -49%; note: % is set by controls: 0 for no effect and ±100 for the full control effect
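Secreted IL-1B measured by AlphaLISA bead assay after 16 h compound exposure of THP-1 cells; compounds (final up to 57.5 uM) added 1 h before LPS (250 ng/mL) and ATP (1.25 mM) stimulation; lower signal means less secretion.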
TDP1 cell noCPT = qHTS for Inhibitors of human tyrosyl-DNA phosphodiesterase 1 (TDP1): qHTS in cells in absence of CPT. hit rate 15% among 420,000. Potency, µM (doses to about 46.2 µM), inactives show at the highest dose activity change, negative = growth inhibition, actives largely listed as inhibitors. DT40 Tdp1-/- hTDP1 cells, no CPT, ATP luminescence, 48 h; note: potency is the fitted concentration of half-maximal effect; % is set by controls: 0 for no effect and ±100 for the full control effect; nearly all actives have a fitted effect of over 55% in size
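Seeded 400 DT40-hTDP1 cells/well (vehicle DMSO, no 20 nM CPT); pinned compounds; ≥48 hr at 37 °C; CellTiter-Glo luminescence as viability measure.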
DT40 TDP1 CPT = growth inhibition of DT40 Tdp1-/-;hTDP1 cells with camptothecin (screen for TDP1 inhibitors); chicken DT40 Tdp1-/-;hTDP1 cells + 20 nM CPT, ATP luminescence, 48 h; Potency, µM (top dose mostly 46.2 µM), for inactives: at the top dose activity change, negative = growth inhibition, most hits filed as inhibitors; hit rate 12% among 420,000; note: potency is the fitted concentration of half-maximal effect; % is set by controls: 0 for no effect and ±100 for the full control effect; nearly all actives have a fitted effect of over 55% in size
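Cell growth measured by CellTiter-Glo luminescence after a minimum 48 h, 37 C compound exposure with 20 nM CPT in Tdp1-knockout DT40 cells stably expressing hTDP1, seeded 400/well; qHTS titration format.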
Numbers without * were called inactive; ? = inconclusive; / = no result given; [ ] = dose if it differs, or a comment. Unless noted, calls come from the whole dose curve; as a rule, active = well fitted curve in the direction sought with a large enough effect; inconclusive = small, poorly fitted or top-dose-only effect, or another doubt; inactive = no such curve, though single readings can be large; an effect the other way counts as inactive or inconclusive.

SMILES	MCF10A rereplic	SW480 rereplic	Chronic BCR inh	IL-1B inflam inh	TDP1 cell noCPT	DT40 TDP1 CPT
COc1ccc(OC)c(-c2csc(NC(=O)Cc3ccccc3OC)n2)c1	11%	22%	16%	?	?	-18%
Cc1ccc(-c2nnn(CC(=O)N(Cc3cccs3)C(C(=O)NC3CCCCC3)c3ccco3)n2)o1 (stereo unspecified)	?	5%	-11%	73	23µM*	26µM*
COc1cc(C(=O)N2CCCCC2c2cc(C(=O)Nc3ccccc3Cl)no2)cc(OC)c1C (stereo unspecified)	/	/	/	5	18µM*	?
COc1cccc(C(=O)COc2ccc3c(C)cc(=O)oc3c2)c1	?	?	-6%	-14	2.3µM*	3.3µM*
CCN(C[C@H]1N[C@@](Cc2ccccc2)(C(=O)OC)[C@H]2C(=O)N(Cc3ccccc3)C(=O)[C@@H]12)C(C)=O	-1%	15%	-1%	-86*	-16%	8%
COc1ccc(Cn2ccnc2SCC(=O)Nc2ccc3c(c2)OCCO3)cc1	/	/	/	/	-9%	?
NC(CCc1ccccc1)c1csc(Nc2ccc(C(F)(F)F)cn2)n1 (stereo unspecified)	/	/	/	-28	?	21µM*
O=C1OC[C@@H]2CCCN2C(=O)[C@H](CC(=O)N(CCO)Cc2ccccc2)C/C=C\C[C@H]1Cc1ccc(F)cc1	-8%	-1%	-1%	-2	?	?
Cc1ccccc1-c1noc(-c2ccc(NCc3ccco3)c([N+](=O)[O-])c2)n1	/	/	/	/	-28%	?
COc1ccc(C2CC(C(F)(F)F)n3nc(C(N)=O)c(Cl)c3N2)cc1OC (stereo unspecified)	2%	-7%	-9%	8	?	-27%
COc1ccc(CNC(=O)c2c3c(nc4ccccc24)C(=O)N(C2CCCCC2)C3)cc1	/	/	/	/	15µM*	12µM*
O=C(CS(=O)CC(=O)NC12CC3CC(CC(C3)C1)C2)Nc1ccc(F)cc1 (stereo unspecified)	-9%	4%	0%	9	-8%	-2%
CN1CCN(CC(C)(C)NS(=O)(=O)c2ccccc2)CC1	18%	-1%	0%	8	-14%	0%
Cc1ccc(Cn2c(CN3CCC(C(=O)O)CC3)cc3ccccc32)cc1	/	/	/	/	-27%	-30%
COC(=O)c1cc(C)ccc1/C=C1/Cc2c(C)cc(C)cc2C1=O	3%	27%	/	-7	?	9.2µM*
O=C(c1ccco1)N1CCN(C2CC(=O)N(c3ccc(F)c(Cl)c3)C2=O)CC1 (stereo unspecified)	-1%	-3%	0%	-5	?	-16%
O=C1c2ccc(-c3ccc4c(c3)C(=O)N(CCO)C4=O)cc2C(=O)N1CCO	3%	-2%	?	0	6%	6%
Cc1ccc(OCCn2cc(C=O)c3ccccc32)cc1	?	-84%	-6%	-5	?	?
COC(=O)[C@]1(Cc2ccccc2)N[C@H](CN(C)C(=O)Nc2ccc(C(F)(F)F)cc2)[C@@H]2C(=O)N(C)C(=O)[C@@H]21	5%	-24%	-3%	14	?	12µM*
OC(CN1CCOCC1)c1ccc(F)cc1 (stereo unspecified)	1%	?	-11%	-10	-6%	5%
COc1ccc(NC(=O)CN(C)C(=O)C(C)N2C(=O)c3ccccc3C2=O)cc1 (stereo unspecified)	-3%	-2%	-1%	2	10%	7%
O=C(NCC(c1cccnc1)N1CCc2ccccc2C1)C(=O)Nc1cccc(Cl)c1 (stereo unspecified)	/	/	/	/	18µM*	21µM*
COc1ccc(S(=O)(=O)N(CCc2ccccc2)CC(=O)Nc2cccc(OC)c2)cc1	/	/	/	/	18µM*	?
Cc1ccccc1-c1cnc(C(O)c2ccc(C(C)(C)C)cc2)[nH]1 (stereo unspecified)	/	/	/	-10	?	?
Cc1c(N=Cc2ccc(O)c(Br)c2)cccc1[N+](=O)[O-]	8%	-707%	1%	27	-20%	-1%
CCO[C@H]1OC(C(=O)N2CCN(Cc3ccccc3)CC2)=C[C@@H](c2coc3ccccc3c2=O)[C@@H]1CCCO	-16%	-5%	-36%	-15	23µM*	26µM*
Cc1ccc(NC(=O)CSC2=NCCN2)cc1	21µM*	15%	?	-61*	18µM*	23µM*
Clc1cccc(CNc2ccn3nc(-c4cccc(Cl)c4)cc3n2)c1	/	/	/	-51*	?	?
